The target of one assay is PUM1 PUF domain R4-PFC (Homo sapiens, UniProt Q14671 828-1176, N971P;H972F;Q975C). In words: yeast three-hybrid, YBZ-1, SC-Leu-His + 0.5 mM 3-AT, 4 days. Conditions: tags: N-Gal4 AD-HA kept; label: inside an RPR1-promoter hybrid RNA with tandem MS2 sites; ssRNA. The gist of the method:
(§1)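 Pumilio-1 PUF domain libraries, randomized (NNK) at the three base-contacting residues of each repeat, were co-expressed with matching RNA elements from a centromeric plasmid in strain YBZ-1 (LexA–MS2 coat fusion, HIS3 reporter). Transformants were plated on SC-Leu (input) and SC-Leu-His + 0.5 mM 3-AT (selection) for four days, and repeat regions were PCR-amplified and Illumina-sequenced. The interaction score is the log2 change in variant frequency from input to selection, with pseudocount 1 where absent.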
On to “GGCUAGAACUAGUGGAUCCCCCGGCGCCCGGCGGCUCGAGCCCGGGUAAGUGUACAUAGUCUGCAUGCCGCCGGGCGCCAUGCCUGCAGGUCGACUCUAGAAAACAUG”, for which the binding signal is 5.29 log2 enrichment (interaction score). Turning to “GGCUAGAACUAGUGGAUCCCCCGGCGCCCGGCGGCUCGAGCCCGGGUAAGUGUAAAUAGUCUGCAUGCCGCCGGGCGCCAUGCCUGCAGGUCGACUCUAGAAAACAUG”, the binding signal was 7.66 log2 enrichment (interaction score). Same read-out and setting: the figure for “GGCUAGAACUAGUGGAUCCCCCGGCGCCCGGCGGCUCGAGCCCGGGUAAGUGUAUAUAGUCUGCAUGCCGCCGGGCGCCAUGCCUGCAGGUCGACUCUAGAAAACAUG” is 7.01 log2 enrichment (interaction score).

The next assay has as its target PUM1 PUF domain R5-RRY (Homo sapiens, UniProt Q14671 828-1176, C1007R;Q1011Y). The assay is described as above. The conditions noted are these: tags: N-Gal4 AD-HA kept; label: inside an RPR1-promoter hybrid RNA with tandem MS2 sites; ssRNA. The gist of the method: as §1
In the case of “GGCUAGAACUAGUGGAUCCCCCGGCGCCCGGCGGCUCGAGCCCGGGUAAGUGUAAAUAGUCUGCAUGCCGCCGGGCGCCAUGCCUGCAGGUCGACUCUAGAAAACAUG”, the binding signal is 1.18 log2 enrichment (interaction score). Same read-out and setting: in the case of “GGCUAGAACUAGUGGAUCCCCCGGCGCCCGGCGGCUCGAGCCCGGGUAAGUGUCAAUAGUCUGCAUGCCGCCGGGCGCCAUGCCUGCAGGUCGACUCUAGAAAACAUG” it was 4.32 log2 enrichment (interaction score). With “GGCUAGAACUAGUGGAUCCCCCGGCGCCCGGCGGCUCGAGCCCGGGUAAGUGUUAAUAGUCUGCAUGCCGCCGGGCGCCAUGCCUGCAGGUCGACUCUAGAAAACAUG”, the binding signal is 3.28 log2 enrichment (interaction score).

The target of another assay is PUM1 PUF domain R4-NRG (Homo sapiens, UniProt Q14671 828-1176, H972R;Q975G). The assay is described as above. Conditions: tags: N-Gal4 AD-HA kept; label: inside an RPR1-promoter hybrid RNA with tandem MS2 sites; ssRNA. The gist of the method:
as §1
Take “GGCUAGAACUAGUGGAUCCCCCGGCGCCCGGCGGCUCGAGCCCGGGUAAGUGUACAUAGUCUGCAUGCCGCCGGGCGCCAUGCCUGCAGGUCGACUCUAGAAAACAUG”: the binding signal is 0.43 log2 enrichment (interaction score). Same read-out and setting: in the case of “GGCUAGAACUAGUGGAUCCCCCGGCGCCCGGCGGCUCGAGCCCGGGUAAGUGUAAAUAGUCUGCAUGCCGCCGGGCGCCAUGCCUGCAGGUCGACUCUAGAAAACAUG” it was 3.35 log2 enrichment (interaction score); in that of “GGCUAGAACUAGUGGAUCCCCCGGCGCCCGGCGGCUCGAGCCCGGGUAAGUGUAUAUAGUCUGCAUGCCGCCGGGCGCCAUGCCUGCAGGUCGACUCUAGAAAACAUG”, 2.73 log2 enrichment (interaction score).

Values taken from paper PMC8384837, “Expanding the binding specificity for RNA recognition by a PUF domain”.
